Test results from PubChem BioAssay AID1159580 (chemical genetic matrix, 2015).
“And” between values parts separate entries of the source, which are not always exact repeats. Identical values can stand only once. In all, about 5,500 compounds went through this assay and about 2,000 (36%) were called active. Not shown: some 18% with an inconclusive outcome. Cut-off read from the data, not from the text of the source: active = normalized growth mostly below about 0.91 (no sharp cut-off); inconclusive = no clear call, values can overlap the other calls; inactive = mostly above about 0.92. The list shows a part of the results.

Assay: chemical genetic growth profiling, strain panel (AID 1159580);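 note: tested at 20 µM; growth read once vehicle control cultures reached saturation at 30 °C; 1 = growth at the plate median or of vehicle wells; lower values mean less growth of the strain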
Details: S. cerevisiae deletion strains, growth OD

Measured: normalized growth

COc1ccc(-c2coc3c(O)c(OC)ccc3c2=O)cc1
0.757 (active) and 1 (inactive): locus YJL095W, strain BCK1, stronger effect = lower value
inactive: locus YAL021C, strain ccr4, stronger effect = lower value 0.907 | locus YAL026C, strain drs2, stronger effect = lower value 0.944 | locus YAL030W, strain snc1, stronger effect = lower value 0.966 | locus YBL061C, strain skt5, stronger effect = lower value 0.983 | locus YBR171W, strain sec66, stronger effect = lower value 0.957 | locus YBR279W, strain paf1, stronger effect = lower value 0.977 | locus YCL011C, strain gbp2, stronger effect = lower value 0.927 | locus YCL029C, strain bik1, stronger effect = lower value 0.914 | locus YCL069W, strain vba3, stronger effect = lower value 0.945 | locus YCR088W, strain abp1, stronger effect = lower value 0.973 | locus YDL005C, strain med2, stronger effect = lower value 1.01 | locus YDL035C, strain GPR1, stronger effect = lower value 0.874 | locus YDL040C, strain nat1, stronger effect = lower value 0.987 | locus YDL074C, strain BRE1, stronger effect = lower value 0.786 | locus YDL101C, strain DUN1, stronger effect = lower value 0.932 | locus YDR001C, strain nth1, stronger effect = lower value 1 | locus YDR069C, strain doa4, stronger effect = lower value 1 | locus YDR195W, strain ref2 1.01 | locus YDR297W, strain sur2, stronger effect = lower value 0.967 | locus YDR334W, strain swr1, stronger effect = lower value 0.96 | locus YDR335W, strain msn5, stronger effect = lower value 0.93 | locus YDR388W, stronger effect = lower value 0.944 | locus YDR502C, strain sam2, stronger effect = lower value 0.936 | locus YEL003W, strain gim4, stronger effect = lower value 0.944 | locus YEL037C, strain rad23, stronger effect = lower value 0.959 | locus YEL061C, strain CIN8 (second series), stronger effect = lower value 0.963 | locus YEL061C, strain CIN8, stronger effect = lower value 0.931 | locus YER015W, strain faa2, stronger effect = lower value 0.939 | locus YER016W, strain bim1, stronger effect = lower value 0.966 | locus YER110C, stronger effect = lower value 0.904 | locus YER111C, strain swi4, stronger effect = lower value 0.993 | locus YER155C, strain BEM2, stronger effect = lower value 0.942 | locus YFR010W, strain ubp6, stronger effect = lower value 1 | locus YGL078C, strain dbp3, stronger effect = lower value 0.959 | locus YGL167C, strain pmr1, stronger effect = lower value 0.976 | locus YGL173C, strain kem1, stronger effect = lower value 0.97 | locus YGL227W, strain vid30, stronger effect = lower value 0.983 | locus YGL248W, strain PDE1, stronger effect = lower value 0.906 | locus YGL253W, strain hxk2, stronger effect = lower value 0.954 | locus YGR135W, strain pre9, stronger effect = lower value 0.916 | locus YGR252W, strain gcn5, stronger effect = lower value 0.781 | locus YHR013C, strain ard1, stronger effect = lower value 0.966 | locus YHR027C, strain rpn1, stronger effect = lower value 0.98 | locus YHR030C, strain SLT2, stronger effect = lower value 0.943 and 1.02 | locus YHR079C, strain IRE1 (second series), stronger effect = lower value 0.955 | locus YHR079C, strain IRE1, stronger effect = lower value 1.01 | locus YHR094C, strain hxt1, stronger effect = lower value 0.941 | locus YIL073C, strain SPO22, stronger effect = lower value 0.824 | locus YIL125W, strain kgd1, stronger effect = lower value 0.948 | locus YIR030C, strain dcg1, stronger effect = lower value 0.944 | locus YJL092W, strain hpr5, stronger effect = lower value 0.982 | locus YJL095W, strain BCK1 (second series), stronger effect = lower value 0.959 | locus YJL115W, strain asf1, stronger effect = lower value 0.943 | locus YJL134W, strain LCB3, stronger effect = lower value 0.937 | locus YJL154C, strain vps35, stronger effect = lower value 0.974 | locus YJL164C, strain tpk1, stronger effect = lower value 0.941 | locus YJL168C, strain set2, stronger effect = lower value 0.954 | locus YJL187C, strain SWE1 (second series), stronger effect = lower value 0.904 | locus YJR066W, strain TOR1, stronger effect = lower value 0.959
active: locus YBR009C, strain hhf1, stronger effect = lower value 0.887 | locus YBR021W, strain FUR4, stronger effect = lower value 0.818 | locus YBR023C, strain chs3, stronger effect = lower value 0.887 | locus YBR229C, strain ROT2, stronger effect = lower value 0.905 | locus YBR231C, strain swc5, stronger effect = lower value 0.893 | locus YCL016C, strain dcc1, stronger effect = lower value 0.877 | locus YDL185W, strain tfp1, stronger effect = lower value 0.888 | locus YDL192W, strain arf1, stronger effect = lower value 0.837 | locus YDR101C, strain arx1, stronger effect = lower value 0.863 | locus YDR137W, strain rgp1, stronger effect = lower value 0.696 | locus YDR159W, strain sac3, stronger effect = lower value 0.797 | locus YDR162C, strain NBP2, stronger effect = lower value 0.755 | locus YDR318W, strain mcm21, stronger effect = lower value 0.871 | locus YDR392W, strain spt3, stronger effect = lower value 0.383 | locus YER155C, strain BEM2 (second series), stronger effect = lower value 0.54 | locus YER167W, strain BCK2, stronger effect = lower value 0.87 | locus YGL086W, strain mad1, stronger effect = lower value 0.862 | locus YGL240W, strain doc1, stronger effect = lower value 0.851 | locus YHR129C, strain ARP1, stronger effect = lower value 0.907 | locus YHR142W, strain chs7, stronger effect = lower value 0.832 | locus YHR200W, strain rpn10, stronger effect = lower value 0.902 | locus YIL066C, strain RNR3, stronger effect = lower value 0.757 | locus YJL129C, strain trk1, stronger effect = lower value 0.731 | locus YJL166W, strain qcr8, stronger effect = lower value 0.828
